According to PubChem BioAssay (NCATS):
Inconclusive results are not listed. Unmarked numbers belong to inactive results. Calls follow the shape of the dose curve; as a rule, active = well fitted cell-killing curve with a large enough effect; inconclusive = small, poorly fitted or top-dose-only effect; inactive = flat fitted curve, though single readings scatter.

Assay: qHTS of pediatric cancer cell lines to identify multiple opportunities for drug repurposing: Primary screen for BT-37 cells (AID 1347094);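 also: plate controls were DMSO for no effect and bortezomib for full effect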
Settings: BT-37 viability, CellTiter-Glo luminescence, 48 h; series mostly up to 57.3 µM; activity change, negative = cytotoxic: at the top concentration
Summary of the method: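 Cells plated at 500-1,000/well in growth medium, compounds added after 5 h. MIPE tested at 11 points (from 0.78 nM), NPC at 8 points (from 0.59 nM). CellTiter-Glo luminescence after 48 h; concentration-response curves from primary screen.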

SMILES	activity change, negative = cytotoxic
C[N+](C)(C)CCOC(=O)CCC(=O)OCC[N+](C)(C)C	10.7%
C[C@]12C=CC(=O)C=C1CC[C@H]1[C@@H]3C[C@@H](O)[C@](O)(C(=O)CO)[C@@]3(C)C[C@H](O)[C@@]12F	14.8%
CC(=O)OCC1=C(C(=O)O)N2C(=O)[C@@H](NC(=O)Cc3cccs3)[C@H]2SC1	5.77%
CC(C)NNC(=O)c1ccncc1	11.1%
CCN(CC)CCNC(=O)c1cc(S(C)(=O)=O)ccc1OC	20.1%
O=C(O)CN(CCOCCOCCN(CC(=O)O)CC(=O)O)CC(=O)O	13% [at 0.745 µM]
Cc1cccc(C)c1NC(=O)C(C)N (stereo not given)	4.22%
CSc1ccc(C(=O)c2[nH]c(=O)[nH]c2C)cc1	10.7%
C[N+](C)(C)CCCCCCCCCC[N+](C)(C)C	13.5%
Cc1nnc(SCC2=C(C(=O)O)N3C(=O)[C@@H](NC(=O)Cn4cnnn4)[C@H]3SC2)s1	12%
NC(=O)N1c2ccccc2C=Cc2ccccc21	21.8%
CC(C(=O)O)c1ccc(CC2CCCC2=O)cc1 (stereo not given)	9.39%
CCn1ccnc1CC1COc2ccccc2O1 (stereo not given)	3.17%
COc1ccc([C@@H]2Sc3ccccc3N(CCN(C)C)C(=O)[C@@H]2OC(C)=O)cc1	-1.32%
c1cnc(N2CCN(Cc3ccc4c(c3)OCO4)CC2)nc1	4.71%
CN1CCN(CC(=O)N2c3ccccc3C(=O)Nc3cccnc32)CC1	11.8% [at 6.03 µM]
CN(C)CCOC(=O)COc1ccc(Cl)cc1	12.7%
Cc1ccc(=O)n(-c2ccccc2)c1	9.41%

SMILES	activity change, negative = cytotoxic
CN/C(=C\[N+](=O)[O-])NCCSCc1ccc(CN(C)C)o1	-10.9%
CCCN(CCC)C(=O)C(CCC(=O)O)NC(=O)c1ccccc1 (stereo not given)	-1.12%
CCCOc1ccccc1-c1nc2n[nH]nc2c(=O)[nH]1	11.1%
O=C1CC2(CCCC2)CC(=O)N1CCCCN1CCN(c2ncccn2)CC1	3.21%
NC(Cc1ccc(Cl)cc1)C(=O)O (stereo not given)	9.97% [at 0.745 µM]
CC[N+](C)(C)c1cccc(O)c1	13.5%
CCc1c(C)[nH]c2c1C(=O)C(CN1CCOCC1)CC2 (stereo not given)	8.96%
CC1=NS(=O)(=O)c2cc(Cl)ccc2N1	13.5%
C[N+](C)(C)CCOC(N)=O	8.46%
c1ccc2c(c1)CCCC2C1=NCCN1 (stereo not given)	9.24%
CN(C)C(=O)Oc1cccc([N+](C)(C)C)c1	21.2%
CCN(CC)CC(=O)Nc1c(C)cccc1C	5.1%
COc1ccc(CN(CCN(C)C)c2ccccn2)cc1	-3.9%
CCO/C([O-])=N/c1c[n+](N2CCOCC2)no1	1.86%
CN1C(=O)CC[C@H]1c1cccnc1	24.3%
Brc1c(NC2=NCCN2)ccc2nccnc12	-3.44%
NC/C=C/C(=O)O	18.6%
